ChEMBL document CHEMBL1961873, “Compounds: GSK PKIS; Assays: Nanosyn kinase panel” (2012)

What was measured:
[1] = target: T1, Serine/threonine-protein kinase TBK1 (Homo sapiens) (UniProt Q9UHD2); details: at 1 µM;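 note: values are mean inhibition of TBK1, screened as part of the GSK published kinase inhibitor set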
T1 sequence (whole entry): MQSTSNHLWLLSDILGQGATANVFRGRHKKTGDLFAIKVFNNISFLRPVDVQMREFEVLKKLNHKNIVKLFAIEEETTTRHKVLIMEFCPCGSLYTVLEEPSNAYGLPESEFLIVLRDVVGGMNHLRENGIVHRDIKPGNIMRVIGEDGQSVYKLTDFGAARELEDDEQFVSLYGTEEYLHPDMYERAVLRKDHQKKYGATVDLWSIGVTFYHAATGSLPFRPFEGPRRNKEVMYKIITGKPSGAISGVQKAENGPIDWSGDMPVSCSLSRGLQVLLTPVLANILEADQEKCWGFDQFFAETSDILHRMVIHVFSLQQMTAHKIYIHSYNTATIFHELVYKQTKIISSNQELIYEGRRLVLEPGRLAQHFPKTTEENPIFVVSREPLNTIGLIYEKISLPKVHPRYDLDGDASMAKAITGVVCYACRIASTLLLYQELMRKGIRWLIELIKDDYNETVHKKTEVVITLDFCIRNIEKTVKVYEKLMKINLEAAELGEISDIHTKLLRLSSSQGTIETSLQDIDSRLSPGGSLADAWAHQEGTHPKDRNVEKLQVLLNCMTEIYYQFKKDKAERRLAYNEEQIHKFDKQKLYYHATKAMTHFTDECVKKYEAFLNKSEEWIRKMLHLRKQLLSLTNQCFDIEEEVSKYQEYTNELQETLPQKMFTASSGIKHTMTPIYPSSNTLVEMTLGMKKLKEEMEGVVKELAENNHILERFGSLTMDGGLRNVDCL

[2] = target: T2, Testis-specific serine/threonine-protein kinase 1 (Homo sapiens) (UniProt Q9BXA7); details: at 0.1 µM
T2 sequence (whole entry): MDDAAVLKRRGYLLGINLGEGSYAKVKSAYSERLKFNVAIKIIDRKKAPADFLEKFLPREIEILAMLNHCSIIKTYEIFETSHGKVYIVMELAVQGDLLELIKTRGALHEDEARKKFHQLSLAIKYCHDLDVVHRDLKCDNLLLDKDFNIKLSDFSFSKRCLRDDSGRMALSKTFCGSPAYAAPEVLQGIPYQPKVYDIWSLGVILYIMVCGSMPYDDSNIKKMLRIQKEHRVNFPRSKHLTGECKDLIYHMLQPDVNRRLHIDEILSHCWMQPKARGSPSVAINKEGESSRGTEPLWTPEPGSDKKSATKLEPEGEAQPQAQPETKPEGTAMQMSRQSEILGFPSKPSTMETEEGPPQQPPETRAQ

[3] = target: T2, Testis-specific serine/threonine-protein kinase 1 (Homo sapiens); details: at 1 µM
[4] = target: T3, Testis-specific serine/threonine-protein kinase 2 (Homo sapiens) (UniProt Q96PF2); details: at 0.1 µM
T3 sequence (whole entry): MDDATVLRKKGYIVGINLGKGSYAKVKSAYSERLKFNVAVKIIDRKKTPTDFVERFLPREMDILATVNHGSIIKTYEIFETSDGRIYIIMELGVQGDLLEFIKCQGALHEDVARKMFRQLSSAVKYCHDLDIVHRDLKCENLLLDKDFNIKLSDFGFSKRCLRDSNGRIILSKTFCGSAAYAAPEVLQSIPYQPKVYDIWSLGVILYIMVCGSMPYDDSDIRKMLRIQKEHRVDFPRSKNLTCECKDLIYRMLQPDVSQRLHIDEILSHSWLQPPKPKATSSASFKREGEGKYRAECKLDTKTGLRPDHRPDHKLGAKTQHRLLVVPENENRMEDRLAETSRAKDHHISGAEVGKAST

[5] = target: T3, Testis-specific serine/threonine-protein kinase 2 (Homo sapiens); details: at 1 µM
[6] = target: Casein kinase I isoform alpha (Homo sapiens) (UniProt P48729); details: at 0.1 µM
[7] = target: Casein kinase I isoform alpha (Homo sapiens) (UniProt P48729); details: at 1 µM
[8] = target: Casein kinase I isoform gamma-1 (Homo sapiens) (UniProt Q9HCP0); details: at 0.1 µM
[9] = target: Casein kinase I isoform gamma-1 (Homo sapiens) (UniProt Q9HCP0); details: at 1 µM
[10] = target: Casein kinase I isoform gamma-2 (Homo sapiens) (UniProt P78368); details: at 0.1 µM
[11] = target: Casein kinase I isoform gamma-2 (Homo sapiens) (UniProt P78368); details: at 1 µM
[12] = target: Casein kinase I isoform gamma-3 (Homo sapiens) (UniProt Q9Y6M4); details: at 0.1 µM
[13] = target: Casein kinase I isoform gamma-3 (Homo sapiens) (UniProt Q9Y6M4); details: at 1 µM
[14] = target: Cyclin-dependent kinase 1 (Homo sapiens) (UniProt P06493); details: at 0.1 µM
[15] = target: Cyclin-dependent kinase 1 (Homo sapiens) (UniProt P06493); details: at 1 µM
[16] = target: Cyclin-dependent kinase 2 (Homo sapiens) (UniProt P24941); details: at 0.1 µM
[17] = target: Cyclin-dependent kinase 2 (Homo sapiens) (UniProt P24941); details: at 1 µM
[18] = target: Cyclin-dependent kinase 2 (Homo sapiens) (UniProt P24941); details: at 0.1 µM; remark: listed apart in the source
[19] = target: Cyclin-dependent kinase 2 (Homo sapiens) (UniProt P24941); details: at 1 µM; remark: listed apart in the source
[20] = target: CDK3/Cyclin E (Homo sapiens) (UniProt P24864+Q00526); details: at 0.1 µM;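 note: reported percentages are mean inhibition values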
CDK3/Cyclin E (Homo sapiens), sequence (P24864 whole entry, looked up): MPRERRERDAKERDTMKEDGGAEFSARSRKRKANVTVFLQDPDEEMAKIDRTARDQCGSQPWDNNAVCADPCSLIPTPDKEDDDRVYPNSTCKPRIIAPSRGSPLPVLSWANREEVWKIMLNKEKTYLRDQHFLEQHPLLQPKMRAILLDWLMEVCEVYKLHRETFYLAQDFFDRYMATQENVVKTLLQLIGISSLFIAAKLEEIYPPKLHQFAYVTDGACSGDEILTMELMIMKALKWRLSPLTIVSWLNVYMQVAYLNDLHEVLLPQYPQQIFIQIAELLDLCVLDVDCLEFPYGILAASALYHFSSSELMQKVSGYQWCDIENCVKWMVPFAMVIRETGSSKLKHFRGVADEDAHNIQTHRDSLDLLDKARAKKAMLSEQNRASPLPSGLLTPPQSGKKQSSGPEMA
CDK3/Cyclin E (Homo sapiens), sequence (Q00526 whole entry, looked up): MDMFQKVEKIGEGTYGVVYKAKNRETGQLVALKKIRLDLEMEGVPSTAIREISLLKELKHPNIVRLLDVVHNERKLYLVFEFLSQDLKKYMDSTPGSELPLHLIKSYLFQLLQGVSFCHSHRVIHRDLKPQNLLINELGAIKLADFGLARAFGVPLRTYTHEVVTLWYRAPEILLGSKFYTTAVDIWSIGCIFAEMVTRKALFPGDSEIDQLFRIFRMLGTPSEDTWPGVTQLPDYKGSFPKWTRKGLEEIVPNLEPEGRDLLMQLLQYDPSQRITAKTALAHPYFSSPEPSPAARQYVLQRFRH

Cyclin-dependent kinase 1 (Homo sapiens), sequence (P06493 whole entry, looked up): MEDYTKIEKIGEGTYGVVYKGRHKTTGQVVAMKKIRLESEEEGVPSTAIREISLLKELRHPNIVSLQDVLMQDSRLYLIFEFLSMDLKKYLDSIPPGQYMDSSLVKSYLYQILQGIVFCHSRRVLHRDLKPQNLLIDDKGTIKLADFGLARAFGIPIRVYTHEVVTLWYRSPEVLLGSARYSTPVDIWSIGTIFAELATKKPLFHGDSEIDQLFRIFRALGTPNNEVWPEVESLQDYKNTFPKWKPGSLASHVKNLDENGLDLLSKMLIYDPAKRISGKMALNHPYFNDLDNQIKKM
Casein kinase I isoform gamma-1 (Homo sapiens), sequence (Q9HCP0 whole entry, looked up, canonical isoform): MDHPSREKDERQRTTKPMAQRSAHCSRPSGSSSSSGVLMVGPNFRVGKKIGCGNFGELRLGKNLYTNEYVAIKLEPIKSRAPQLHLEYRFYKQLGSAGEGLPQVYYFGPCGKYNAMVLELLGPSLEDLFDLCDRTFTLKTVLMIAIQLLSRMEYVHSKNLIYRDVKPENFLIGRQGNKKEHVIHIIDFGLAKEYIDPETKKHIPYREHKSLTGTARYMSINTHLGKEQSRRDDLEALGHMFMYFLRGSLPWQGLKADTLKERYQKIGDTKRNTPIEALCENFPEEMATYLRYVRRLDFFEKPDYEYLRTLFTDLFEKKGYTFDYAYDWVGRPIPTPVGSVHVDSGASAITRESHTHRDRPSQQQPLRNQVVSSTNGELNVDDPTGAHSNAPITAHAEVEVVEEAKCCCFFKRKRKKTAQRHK
Casein kinase I isoform gamma-3 (Homo sapiens), sequence (Q9Y6M4 whole entry, looked up, canonical isoform): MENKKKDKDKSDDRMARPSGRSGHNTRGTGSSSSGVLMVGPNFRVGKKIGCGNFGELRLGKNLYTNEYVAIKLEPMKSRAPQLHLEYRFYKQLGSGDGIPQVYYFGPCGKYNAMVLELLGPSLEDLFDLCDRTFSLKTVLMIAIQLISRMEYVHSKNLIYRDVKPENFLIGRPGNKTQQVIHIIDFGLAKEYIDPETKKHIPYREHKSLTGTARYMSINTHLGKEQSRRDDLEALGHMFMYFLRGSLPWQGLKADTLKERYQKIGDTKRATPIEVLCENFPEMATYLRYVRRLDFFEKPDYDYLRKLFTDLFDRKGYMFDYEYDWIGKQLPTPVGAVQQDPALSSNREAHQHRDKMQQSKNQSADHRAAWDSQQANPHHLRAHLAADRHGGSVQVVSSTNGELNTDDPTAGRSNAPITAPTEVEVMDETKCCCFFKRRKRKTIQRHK
Casein kinase I isoform alpha (Homo sapiens), sequence (P48729 2-337 limits assumed): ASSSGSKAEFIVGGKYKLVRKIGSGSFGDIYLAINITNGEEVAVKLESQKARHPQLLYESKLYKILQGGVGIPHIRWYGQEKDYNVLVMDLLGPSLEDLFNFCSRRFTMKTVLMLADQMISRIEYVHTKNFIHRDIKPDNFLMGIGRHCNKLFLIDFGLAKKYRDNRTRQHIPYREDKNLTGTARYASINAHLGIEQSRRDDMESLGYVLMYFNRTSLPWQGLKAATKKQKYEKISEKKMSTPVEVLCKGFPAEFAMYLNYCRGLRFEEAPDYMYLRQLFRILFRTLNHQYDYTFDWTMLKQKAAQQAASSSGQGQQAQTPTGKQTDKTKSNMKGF
Casein kinase I isoform gamma-2 (Homo sapiens), sequence (P78368 whole entry, looked up, canonical isoform): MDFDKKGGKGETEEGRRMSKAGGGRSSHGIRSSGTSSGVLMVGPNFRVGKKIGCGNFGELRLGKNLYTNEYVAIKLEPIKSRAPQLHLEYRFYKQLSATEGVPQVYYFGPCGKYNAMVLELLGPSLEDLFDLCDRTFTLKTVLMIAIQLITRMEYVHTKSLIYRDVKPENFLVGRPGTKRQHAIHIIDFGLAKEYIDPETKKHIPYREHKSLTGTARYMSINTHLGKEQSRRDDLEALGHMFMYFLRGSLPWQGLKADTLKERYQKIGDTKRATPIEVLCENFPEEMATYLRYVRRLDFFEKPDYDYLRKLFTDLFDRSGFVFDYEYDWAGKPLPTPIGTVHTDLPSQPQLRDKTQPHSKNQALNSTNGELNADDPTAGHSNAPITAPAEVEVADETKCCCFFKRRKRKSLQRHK

| SMILES | inhibition [1] [%] | inhibition [2] [%] | inhibition [3] [%] | inhibition [4] [%] | inhibition [5] [%] | inhibition [6] [%] | inhibition [7] [%] | inhibition [8] [%] | inhibition [9] [%] | inhibition [10] [%] | inhibition [11] [%] | inhibition [12] [%] | inhibition [13] [%] | inhibition [14] [%] | inhibition [15] [%] | inhibition [16] [%] | inhibition [17] [%] | inhibition [18] [%] | inhibition [19] [%] | inhibition [20] [%] |
| --- | --- | --- | --- | --- | --- | --- | --- | --- | --- | --- | --- | --- | --- | --- | --- | --- | --- | --- | --- | --- |
| Cc1cc(-c2ccccn2)cc(C)c1/C=C/c1cncc(-c2nn[nH]n2)c1 | 2.21 | 4.23 | 4.46 | 1.85 | 2.37 | 3.47 | 7.87 | 6.09 | 4.39 | 2.75 | 6.46 | 2.01 | 4.69 | 3.71 | 5.82 | 2.14 | 2.77 | 3.02 | 7.32 | -2.85 |
| NC(=O)c1sc(-n2cnc3ccccc32)cc1OCc1ccccc1Br | 2.68 | 3.19 | 4.53 | 0.6 | 1.24 | 2.22 | 7.23 | 3.55 | 5.15 | 3.34 | 5.04 | 2.52 | 3.56 | 4.32 | 6.19 | 7.43 | 5.68 | 4.88 | 8.08 | -2.25 |
| NS(=O)(=O)c1ccc(Nc2cc(-c3cccc(O)c3)n[nH]2)cc1 | 6.87 | 3.95 | 3.25 | 1.95 | 1.79 | 3.67 | 5.95 | 5.15 | 6.27 | 3.99 | 5.96 | 7.49 | 2.14 | 2.03 | 12.9 | 16.7 | 78.1 | 16.5 | 56 | 5.95 |
| COc1cc2ncnc(Nc3ccc4c(cnn4Cc4ccccc4)c3)c2cc1OC | 1.45 | 2.62 | 3.63 | 0.21 | 0.75 | 1.02 | 1.16 | 1.64 | 2.33 | 1.06 | 2.98 | 0.8 | 1.75 | 2.61 | 6.2 | 4.41 | 2.68 | 6.35 | 7.13 | -0.7 |
| COC(=O)c1ccc2c(c1)C(=Cc1cc(Br)c(O)c(Br)c1)C(=O)N2 | 6.58 | 3.53 | 5.53 | -0.06 | 1.17 | 1.76 | 6.74 | 3.99 | 6.68 | 4.6 | 6.12 | 3.75 | 5.04 | 1.54 | 2.24 | 8.07 | 7.32 | 2.47 | 4.31 | -5.06 |
| ON=C1CCc2cc(-c3nc(C4CCNCC4)[nH]c3-c3ccncc3)ccc21 | 1.68 | 0.96 | 0.73 | -0.31 | -0.97 | -0.25 | 8.55 | 0.25 | 1.66 | 1.32 | 1.04 | 1.01 | 0.07 | 0.23 | 2.04 | 0.63 | -0.53 | 1.2 | 2.51 | 2.27 |
| [O-][S+]1CCN(Cc2ccc(-c3ccc4ncnc(Nc5ccc(OCc6ccccc6)c(Cl)c5)c4c3)o2)CC1 | 2.35 | 2.58 | 2.95 | 1.24 | 1.08 | 1.88 | 2.94 | 1.25 | 2.34 | 0.8 | 1.66 | 0.73 | 4.22 | 1.22 | 1.4 | 2.81 | 2.09 | 0.43 | 1.73 | -1.53 |
| CN(C)C(=O)O[C@H]1CN[C@H](C#Cc2cc3ncnc(Nc4ccc(OCc5cccc(F)c5)c(Cl)c4)c3s2)C1 | 4.42 | 1.61 | 0.19 | 0.42 | -1.25 | -3.89 | 2.94 | 1.92 | 2.06 | 2.17 | 1.66 | 1.79 | 0.71 | 0.08 | -0.52 | 1.13 | 1.7 | 3.08 | 3.18 | 0.39 |
| CCOc1nccc2c1nc(-c1nonc1N)n2CC | 6.01 | 3.94 | 4.63 | 2.77 | 4.45 | 3.85 | 2.28 | 2.65 | 1.76 | 1.95 | 1.13 | 1.1 | 0.56 | 0.5 | 2.69 | 0.81 | 2.63 | 2.66 | 5.12 | 2.48 |
| COC(=O)Nc1nc2cc(Oc3ccc(NC(=O)Nc4cccc(Br)c4)cc3)ccc2[nH]1 | 3.82 | 2.91 | 2.52 | 2.72 | 2.43 | 4.89 | 9.35 | 1.77 | 2.02 | 0.89 | 1.6 | -0.42 | 1.82 | 1.34 | 2.26 | 3.2 | -0.87 | 1.48 | 2.15 | 2.04 |
| Nc1ccc(C#Cc2cncnc2Nc2ccc(OCc3cccc(F)c3)c(Cl)c2)cc1 | 3.55 | 2.73 | 2.62 | 1.11 | 0.95 | 3.47 | 2.49 | 2.52 | 2.66 | 1.58 | 2.65 | 2.45 | 2.75 | 1.11 | 1.87 | 1.4 | 1.57 | 2.14 | 3.31 | -0.93 |
| N#Cc1c(NC(=O)c2ccccc2F)sc2c1CCCC2 | -0.25 | 0.47 | 0.66 | 0.05 | 0.04 | -1.71 | -1.69 | -1.23 | -0.65 | -1.34 | -1.07 | -2.12 | -0.42 | 1.03 | 1.65 | -0.45 | 0.88 | -2.16 | -0.2 | -1.77 |
